From PubChem BioAssay
Rows were chosen to be rich in hits. Some 2.8% of all compounds tested hit in one or more screens of this group.
EWS-Fli inh = blocks EWS/Fli oncoprotein-driven transcription. 350,000 compounds, 0.67% hits. inhibition, % at 12.6 µM. A673 NR0B1-luciferase reporter, viability-normalised. AID 651661;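 active means mean inhibition of at least 50% after viability correction, with every replicate also passing that limit; inconclusive means mean reaches 50% but only one of two replicates passes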;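 further: firefly luciferase signal divided by Alamar Blue viability fluorescence both relative to DMSO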
PAX8 inh HTS = lowers PAX8-driven luciferase in RMG-I cells. RMG-I TPO-luciferase reporter, SteadyGlo, 24 h. inhibition, % at 12.6 µM. 360,000 compounds, 1.2% hits. AID 652154;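 active means mean replicate inhibition at least 60% with every replicate also reaching 60%; inconclusive means only one of the two criteria is met; inactive means mean below 60% and not all replicates reaching 60%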;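 further: luciferase light reporting Pax8 driven TPO promoter activity; plate controls were median of neutral control wells for no effect and mitoxantrone controls for full effect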
TWEAK Fn14 block = inhibitors of TWEAK-Fn14 interaction signaling. inhibition, % at 10 µM. TWEAK-stimulated Fn14 reporter cells, luciferase luminescence, 8 h. 360,000 compounds, 2% hits. AID 1159606; in the data active means inhibition above about 50%
TROY signal inh = blocks TROY-dependent signaling in reporter cells. AID 1347056. inhibition, % at 10 µM. 360,000 compounds, 0.98% hits. Q293 LMP1-TROYcd NF-kB luciferase reporter, 4 h;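 active means compounds whose plate-normalised and pattern-corrected inhibition of the luciferase reporter signal at the single screening dose is 50% or more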
LGR2 inh = inhibitors of bursicon-induced Drosophila LGR2 receptor cAMP signaling; inhibition, % at 9.99 µM; 380,000 compounds, 0.35% hits; HEK293 LGR2, CRE-luciferase, bursicon-stimulated, 4 h;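 active means drop in luminescence signal, shown as inhibition above about 50% in the replicate tests, limit read from the data, passing the limit was not always enough; inconclusive means probably only some replicates passing the limit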;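 further: agonist challenge used bursicon conditioned medium at about half maximal strength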
* marks the source's active call; other numbers are inactive results.

What do the screens show for `C[C@H]1CCCCO[C@H](CN(C)C(=O)C2CCCCC2)[C@@H](C)CN([C@@H](C)CO)C(=O)c2cc(NS(=O)(=O)c3ccc(Cl)cc3)ccc2O1`?
EWS-Fli inh: 54*; PAX8 inh HTS: 86*; LGR2 inh: 0

What do the screens show for `O=C(N/N=C/c1c[nH]c2ccccc12)c1ccc(Br)cc1`?
EWS-Fli inh: -53; PAX8 inh HTS: 0; TWEAK Fn14 block: 10; TROY signal inh: -39; LGR2 inh: -59

How did COc1ccc2c3c([nH]c2c1)[C@@H](CO)N(C(=O)c1ccccc1)CC31CCN(C(=O)NC(C)C)CC1 do in these assays?
EWS-Fli inh: 6; LGR2 inh: -4

Results for COc1ccccc1C(=O)N(CCC1CCCN1C)c1nc2ccccc2s1 (configuration not stated) ?
EWS-Fli inh: 61*; PAX8 inh HTS: -104; TWEAK Fn14 block: 101*; TROY signal inh: 89*; LGR2 inh: 98*

How did COc1ccc(S(=O)(=O)Nc2ccc3c(c2)CC(=O)N([C@@H](C)CO)C[C@H](C)[C@@H](CN(C)C(=O)NC(C)C)O3)cc1 do in these assays?
EWS-Fli inh: -8; LGR2 inh: 10

What do the screens show for `O=C(NC12CC3CC(CC(C3)C1)C2)N1CCN(c2nc(-c3ccccc3)cs2)CC1`?
TWEAK Fn14 block: 71*

Results for COc1ccc(C(=O)C=Cc2ccc(OCc3ccccc3)c(OC)c2)cc1OC ?
EWS-Fli inh: 0; PAX8 inh HTS: -14; TWEAK Fn14 block: 29; TROY signal inh: -12; LGR2 inh: -13

Results for O=C1CN(S(=O)(=O)Cc2ccccc2)C[C@@H]2[C@@H](c3ccc(C#CCC4CCCC4)cc3)[C@H](CO)N12 ?
EWS-Fli inh: 4; PAX8 inh HTS: 22; LGR2 inh: 5

Results for [O-][N+]1=c2ccc(Nc3ccccc3)cc2=NC12CCCCC2 ?
PAX8 inh HTS: 11; TWEAK Fn14 block: 36; TROY signal inh: -19

What do the screens show for `C[C@H]1CN([C@@H](C)CO)C(=O)c2cc(-c3cncnc3)cnc2O[C@@H]1CN(C)C(=O)c1ccccc1F`?
EWS-Fli inh: -11; LGR2 inh: 15

What do the screens show for `O=C(N/N=C1/C(=O)c2cccc3cccc1c23)c1ccc(Cl)cc1`?
PAX8 inh HTS: -10; TWEAK Fn14 block: 106*; TROY signal inh: -36

Results for COc1ccc(-c2csc(N3C(=N)SCC3=O)n2)cc1 ?
TWEAK Fn14 block: 65*; TROY signal inh: 38

What do the screens show for `CN(Cc1ccccc1)C(=O)c1nc[nH]c1C(=O)N(C)Cc1ccccc1`?
EWS-Fli inh: 3; PAX8 inh HTS: 8; TWEAK Fn14 block: 11; TROY signal inh: 11; LGR2 inh: 11

How did COC1=CC(=O)C=C(OC)C1=O do in these assays?
EWS-Fli inh: 63*; PAX8 inh HTS: 78*; TWEAK Fn14 block: 28; TROY signal inh: -14; LGR2 inh: -3

What do the screens show for `CCC(=O)N1[C@H](CO)[C@H]2c3ccccc3N(C(=O)NC(C)C)C[C@H]21`?
EWS-Fli inh: 3; PAX8 inh HTS: -8; LGR2 inh: -7

What do the screens show for `O=C(Nc1ccccc1C(F)(F)F)N1CCC(n2c(=O)[nH]c3ccccc32)CC1`?
TWEAK Fn14 block: 3

How did CCOC(=O)Nc1ccc2c(c1)C(=NO)c1ccccc1-2 do in these assays?
EWS-Fli inh: 21; PAX8 inh HTS: -83; TWEAK Fn14 block: -10; TROY signal inh: -14; LGR2 inh: -21

What do the screens show for `Cc1noc(C)c1S(=O)(=O)N(C)C[C@H]1OCCCC[C@H](C)Oc2ccc(NC(=O)CCCN(C)C)cc2C(=O)N([C@@H](C)CO)C[C@@H]1C`?
EWS-Fli inh: -8; PAX8 inh HTS: -30; LGR2 inh: 8

Results for COc1ccc(-c2cc(C(=O)N3CCOCC3)no2)cc1 ?
EWS-Fli inh: 37; PAX8 inh HTS: 15; TWEAK Fn14 block: 65*; TROY signal inh: 41; LGR2 inh: 53*

What do the screens show for `CN(C)S(=O)(=O)c1cccc(N=C2SCCN2Cc2ccccc2)c1`?
EWS-Fli inh: -3; PAX8 inh HTS: 17; TWEAK Fn14 block: 19; TROY signal inh: 14; LGR2 inh: 19

What do the screens show for `O=C(CC1SC(=Nc2cccc3ccccc23)N(Cc2ccccn2)C1=O)Nc1ccccc1Br` (configuration not stated)?
EWS-Fli inh: 5; PAX8 inh HTS: 96*; TWEAK Fn14 block: 39; TROY signal inh: 4; LGR2 inh: 0

Results for COc1ccc(C)c2sc(N(CCCN(C)C)C(=O)c3ccc(S(=O)(=O)N4CCc5ccccc5C4)cc3)nc12 ?
EWS-Fli inh: 58*; PAX8 inh HTS: inconclusive; TWEAK Fn14 block: -168; TROY signal inh: 38; LGR2 inh: -9

How did Cc1ccc(-c2cc(=O)c3cc(C)ccc3[nH]2)cc1 do in these assays?
EWS-Fli inh: 59*; PAX8 inh HTS: -1; TWEAK Fn14 block: 67*; TROY signal inh: 16; LGR2 inh: 53*

How did Cc1cc(C)cc(NC(=O)CCCCCN2C(=O)[C@@H]3Cc4ccccc4CN3C2=O)c1 do in these assays?
EWS-Fli inh: 2; PAX8 inh HTS: 0; TWEAK Fn14 block: 55*; TROY signal inh: -6; LGR2 inh: 0

Results for C[C@@H]1CN([C@H](C)CO)C(=O)Cc2cc(NC(=O)CCCN(C)C)ccc2O[C@H]1CN(C)Cc1ccc(Oc2ccccc2)cc1 ?
EWS-Fli inh: -1; PAX8 inh HTS: 4; LGR2 inh: 7

Results for CCOC(=O)C1CCCN(c2ncnc3c2cnn3-c2ccc(Cl)cc2)C1 (configuration not stated) ?
TWEAK Fn14 block: 63*; TROY signal inh: 43; LGR2 inh: -35

Results for COc1ccc(Nc2nnc(SCC(=O)/C=C3/N(C)c4ccccc4C3(C)C)s2)cc1 ?
PAX8 inh HTS: 17; TWEAK Fn14 block: 71*; TROY signal inh: 37; LGR2 inh: 4

Results for Cc1ccc2nc3n(c(=O)c2c1)-c1cc2ccccc2cc1C(=O)NC3Cc1ccc(O)cc1 (configuration not stated) ?
EWS-Fli inh: 62*; PAX8 inh HTS: 50; TWEAK Fn14 block: 26; TROY signal inh: 34; LGR2 inh: 7

How did C[C@H]1CN([C@@H](C)CO)C(=O)c2cc(NC(=O)CCCCCC(=O)Nc3ccccc3N)ccc2O[C@H]1CN(C)Cc1ccc(Cl)c(Cl)c1 do in these assays?
EWS-Fli inh: 18; LGR2 inh: 6

How did CO[C@@H]1CN(C)C(=O)c2ccc(NC(=O)NC(C)C)cc2OC[C@@H](C)N(CCC(F)(F)F)C[C@@H]1C do in these assays?
EWS-Fli inh: -4; LGR2 inh: 12

How did O=C(N/N=C/c1ccccc1)c1[nH]c2ccc(Br)cc2c1-c1ccccc1 do in these assays?
EWS-Fli inh: 76*; PAX8 inh HTS: 13; TWEAK Fn14 block: 42; TROY signal inh: 14; LGR2 inh: -11

Results for O=C(CCCN1C(=O)/C(=C/c2ccccc2)SC1=S)N1CCOCC1 ?
EWS-Fli inh: -18; PAX8 inh HTS: 38; TWEAK Fn14 block: 5; TROY signal inh: -22; LGR2 inh: 12

What do the screens show for `Cc1nn(-c2nc3ccccc3[nH]2)c(N)c1-c1ccccc1`?
PAX8 inh HTS: -177; TWEAK Fn14 block: 68*; TROY signal inh: -72

How did Cc1noc(C)c1S(=O)(=O)Nc1cccc2c1O[C@@H](CN(C)C(=O)Nc1cccc3ccccc13)[C@@H](C)CN([C@H](C)CO)C2=O do in these assays?
EWS-Fli inh: 6; PAX8 inh HTS: 19; LGR2 inh: 3

Results for CC(C)NC(=O)N(C)C[C@H]1Oc2ncc(C#CC3CCCCC3)cc2C(=O)N([C@@H](C)CO)C[C@H]1C ?
EWS-Fli inh: -4; LGR2 inh: -10
